Data as given in PubChem BioAssay (NCI).
This is part of a sample that, as a whole, favours compounds with a hit. Of some 83,000 tested, about 20% had one in any assay.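 Plates (96-well) were seeded with cells, treated with compound at one concentration, and incubated for 48 hours before percent growth was determined.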 Active and inactive are the calls of the source. The calls were made as follows: active = growth percent below 10; inactive = the rest.

system: MDA-MB-231 breast; experiment: NCI-60 one-dose screen, 48 h (100 = growth as untreated, 0 = no growth, -100 = all killed); details: 10 µM unless noted

Compound | growth
CCCCC1CCCC12NC(=O)NC2=O (centres undefined) | 107% (inactive)
COc1ccc2c(c1)c(-c1nn3cc(-c4cccs4)nc3s1)cn2C | 54.1% (inactive)
COc1ccc([C@H]2c3cc(OC)c(OC)cc3C=C(C=O)C2CO)cc1OC (some centres undefined) | 70.2% (inactive)
C/C(=N/NC(N)=S)c1sc(Nc2cccc(Cl)c2)nc1C | 65% (inactive)
Cc1cccc2c3c(sc12)C(c1ccc(F)cc1)C(C#N)=C(N)O3 (centres undefined) | 26.9% (inactive)
COc1cc(C(=O)c2cnc(-c3cccc4[nH]ccc34)[nH]2)cc(OC)c1OC | -3.5% (active)
COc1ccc(C(=S)N2CCN(c3cccc(C)c3)CC2)cc1OC | 77.3% (inactive)
CCOC(=O)/C(C#N)=C\Nc1ccc2ncnc(Nc3ccc(Cl)cc3Cl)c2c1 | 85.2% (inactive)
Cc1nn(-c2ccccc2)c(-n2ccnc2)c1/C=N/Nc1nc(-c2ccc(F)cc2)cs1 | 79.6% (inactive)
Cc1cc(=O)oc2cc(OC(=O)N3CCN(C)CC3)ccc12 | 104% (inactive)
COc1cc(/C=C/c2c(C(C)=O)c(C)nc3ccccc23)cc(OC)c1OC | 43.1% (inactive)
NS(=O)(=O)c1ccc(-n2nc(-c3ccc(Cl)cc3)c3ccccc3c2=O)cc1 | 87.9% (inactive)
COc1ccc(C(=O)C[C@]2(O)C(=O)Nc3c(Cl)ccc(Cl)c32)cc1 | 49% (inactive)
O=c1[nH][n+](-c2ccc(Br)cc2)no1 | 68.7% (inactive)
COc1cc2cc(Oc3ccc(NC(=O)Nc4ccc(Cl)c(Cl)c4)cc3)c(C)nc2cc1OCCN1CCOCC1 | 97.1% (inactive)
C#C[C@]1(O)CC[C@H]2[C@@H]3CC=C4c5sc(Nc6ccccc6)nc5CC[C@]4(C)[C@H]3CC[C@@]21C | 27.7% (inactive)
CCCCCCCCCCCCCCCCCCOc1ccc(CC(=O)OCC[N+](C)(C)C)cc1 | 110% (inactive)
Cc1ccc(-c2nc3c(c(-c4ccccc4)nn3-c3ccccc3)c(-c3ccc(O)cc3)c2C#N)cc1 | 45.9% (inactive)
CN(C)CCS(=O)(=O)Nc1cc(-c2ccc3ncc(C#N)c(Nc4ccc(F)c(Cl)c4)c3c2)cnc1Cl | -39.5% (active)

Compound | growth
O=C(Nc1ccc(I)cc1F)c1cc(I)ccc1O | -34.7% (active)
C/C=C(\C)C(=O)N[C@H]1[C@@H](OC(C)=O)C[C@]2(C)C3CC[C@@]4(C)C(CC[C@@H]4C(C)N(C)C)C3CCC2[C@H]1O (some centres undefined) | 78% (inactive)
COc1ccc2[nH]c(-c3ccccc3)c(/C=C(\C#N)S(=O)(=O)c3ccccc3)c2c1 | 56.8% (inactive)
NCCNc1nc2ccccc2c2c(=O)c3cccc(F)c3sc12 | 44.7% (inactive)
Nc1nc2ccccc2c2c(=O)c3cc(F)ccc3sc12 | 100% (inactive)
O=C1CN(CCN2CC(=O)N(Cc3ccccc3)C(=O)C2)CC(=O)N1Cc1ccccc1 | 102% (inactive)
COc1ccc(-c2[nH]c3ccc(OC)cc3c2/C=C(\C#N)S(=O)(=O)c2ccccc2)cc1 | 14.9% (inactive)
CN1C(=O)N(C)C2Nn3c(s/c(=C\c4ccccc4)c3=O)=NC21 (centres undefined) | 98.1% (inactive)
Nc1ccc(Sc2ccc([N+](=O)[O-])c3nonc23)cc1 | 92.4% (inactive)
CS(=O)(=O)Nc1cc(-c2ccc3ncnc(Nc4cccc(Cl)c4F)c3c2)cnc1Cl | 13.7% (inactive)
CCCCNC(=O)Oc1ccc(/C(=C(\C)c2ccc(Cl)cc2)c2ccc(OCCN3CCCCC3)cc2)cc1 | 94% (inactive)
CCCSc1nc2ccc(C)cc2cc1/C=[N+](\[O-])c1ccccc1 | 51.1% (inactive)
C[C@H]1[C@H]2[C@H]3CC[C@@H]4[C@@]5(C)CC[C@H](O)C(C)(C)[C@@H]5CC[C@@]4(C)[C@]3(C)CC[C@]23CO[C@]1(C)[C@@H](C(=O)/C=C\c1cccnc1)C3 | 82.1% (inactive)
Cc1onc2c(-c3ccccc3)n[nH]c(=O)c12 | 100% (inactive)
COc1cc(/C=C/C(=O)/C=C/c2cc(OC)c3c(c2OC)OCO3)c(OC)c2c1OCO2 | 46% (inactive)
O=C1/C(=C/c2ccccc2[N+](=O)[O-])Oc2ccc(O)c(O)c21 | 45.6% (inactive)
CC1=C(C)C(=O)C(Nc2cccc(C(=O)OC(C)(C)C)c2)=C(Br)C1=O | -36.1% (active)
NS(=O)(=O)c1ccc(N=Nc2ccc(-c3nn4cc(-c5ccccc5)nc4s3)cc2)cc1 | 107% (inactive)

system: RXF 393 renal; experiment: as above; details: 10 µM unless noted

Compound | growth
CCCCC1CCCC12NC(=O)NC2=O (centres undefined) | 113% (inactive)
COc1ccc2c(c1)c(-c1nn3cc(-c4cccs4)nc3s1)cn2C | 96.3% (inactive)
COc1ccc([C@H]2c3cc(OC)c(OC)cc3C=C(C=O)C2CO)cc1OC (some centres undefined) | -9.23% (active)
C/C(=N/NC(N)=S)c1sc(Nc2cccc(Cl)c2)nc1C | 89.6% (inactive)
Cc1cccc2c3c(sc12)C(c1ccc(F)cc1)C(C#N)=C(N)O3 (centres undefined) | 38.7% (inactive)
COc1cc(C(=O)c2cnc(-c3cccc4[nH]ccc34)[nH]2)cc(OC)c1OC | 66.7% (inactive)
COc1ccc(C(=S)N2CCN(c3cccc(C)c3)CC2)cc1OC | 67.8% (inactive)
CCOC(=O)/C(C#N)=C\Nc1ccc2ncnc(Nc3ccc(Cl)cc3Cl)c2c1 | 77% (inactive)
Cc1nn(-c2ccccc2)c(-n2ccnc2)c1/C=N/Nc1nc(-c2ccc(F)cc2)cs1 | 88.5% (inactive)
Cc1cc(=O)oc2cc(OC(=O)N3CCN(C)CC3)ccc12 | 121% (inactive)
COc1cc(/C=C/c2c(C(C)=O)c(C)nc3ccccc23)cc(OC)c1OC | 10.8% (inactive)
NS(=O)(=O)c1ccc(-n2nc(-c3ccc(Cl)cc3)c3ccccc3c2=O)cc1 | 98.8% (inactive)
COc1ccc(C(=O)C[C@]2(O)C(=O)Nc3c(Cl)ccc(Cl)c32)cc1 | -3.05% (active)
O=c1[nH][n+](-c2ccc(Br)cc2)no1 | 105% (inactive)
COc1cc2cc(Oc3ccc(NC(=O)Nc4ccc(Cl)c(Cl)c4)cc3)c(C)nc2cc1OCCN1CCOCC1 | 84% (inactive)
C#C[C@]1(O)CC[C@H]2[C@@H]3CC=C4c5sc(Nc6ccccc6)nc5CC[C@]4(C)[C@H]3CC[C@@]21C | -53.1% (active)
CCCCCCCCCCCCCCCCCCOc1ccc(CC(=O)OCC[N+](C)(C)C)cc1 | 90.1% (inactive)
Cc1ccc(-c2nc3c(c(-c4ccccc4)nn3-c3ccccc3)c(-c3ccc(O)cc3)c2C#N)cc1 | -10.4% (active)
CN(C)CCS(=O)(=O)Nc1cc(-c2ccc3ncc(C#N)c(Nc4ccc(F)c(Cl)c4)c3c2)cnc1Cl | -56% (active)

Compound | growth
O=C(Nc1ccc(I)cc1F)c1cc(I)ccc1O | -9.34% (active)
C/C=C(\C)C(=O)N[C@H]1[C@@H](OC(C)=O)C[C@]2(C)C3CC[C@@]4(C)C(CC[C@@H]4C(C)N(C)C)C3CCC2[C@H]1O (some centres undefined) | 83.2% (inactive)
COc1ccc2[nH]c(-c3ccccc3)c(/C=C(\C#N)S(=O)(=O)c3ccccc3)c2c1 | 57.5% (inactive)
NCCNc1nc2ccccc2c2c(=O)c3cccc(F)c3sc12 | 83.3% (inactive)
Nc1nc2ccccc2c2c(=O)c3cc(F)ccc3sc12 | 104% (inactive)
O=C1CN(CCN2CC(=O)N(Cc3ccccc3)C(=O)C2)CC(=O)N1Cc1ccccc1 | 108% (inactive)
COc1ccc(-c2[nH]c3ccc(OC)cc3c2/C=C(\C#N)S(=O)(=O)c2ccccc2)cc1 | -7.82% (active)
CN1C(=O)N(C)C2Nn3c(s/c(=C\c4ccccc4)c3=O)=NC21 (centres undefined) | 106% (inactive)
Nc1ccc(Sc2ccc([N+](=O)[O-])c3nonc23)cc1 | 104% (inactive)
CS(=O)(=O)Nc1cc(-c2ccc3ncnc(Nc4cccc(Cl)c4F)c3c2)cnc1Cl | -24% (active)
CCCCNC(=O)Oc1ccc(/C(=C(\C)c2ccc(Cl)cc2)c2ccc(OCCN3CCCCC3)cc2)cc1 | 79.5% (inactive)
CCCSc1nc2ccc(C)cc2cc1/C=[N+](\[O-])c1ccccc1 | 69.4% (inactive)
C[C@H]1[C@H]2[C@H]3CC[C@@H]4[C@@]5(C)CC[C@H](O)C(C)(C)[C@@H]5CC[C@@]4(C)[C@]3(C)CC[C@]23CO[C@]1(C)[C@@H](C(=O)/C=C\c1cccnc1)C3 | 75.2% (inactive)
Cc1onc2c(-c3ccccc3)n[nH]c(=O)c12 | 122% (inactive)
COc1cc(/C=C/C(=O)/C=C/c2cc(OC)c3c(c2OC)OCO3)c(OC)c2c1OCO2 | 16.6% (inactive)
O=C1/C(=C/c2ccccc2[N+](=O)[O-])Oc2ccc(O)c(O)c21 | 5.8% (active)
CC1=C(C)C(=O)C(Nc2cccc(C(=O)OC(C)(C)C)c2)=C(Br)C1=O | 94.9% (inactive)
NS(=O)(=O)c1ccc(N=Nc2ccc(-c3nn4cc(-c5ccccc5)nc4s3)cc2)cc1 | 111% (inactive)
